Measured values published in PubChem BioAssay AID720513 (Broad Institute, 2013).
The whole screen tested about 2,100 compounds, of which about 480 (23%) were called active. Not shown: some 5% with an inconclusive outcome.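 Rule for the calls: active = fitted curve reaches 40% activation at or below the top valid concentration, in every replicate test; inconclusive = replicate tests disagree on the call; inactive = the rest, including activity in the opposite direction.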 Not all results are given here. Where a call stands in place of a potency, no number is given. Potency and affinity values are given separately.

experiment: activators raising PGC1a acetylation in cells, dose response, cell-based, cherry-picked samples, set 6 (AID 720513); settings: U2OS PGC1a acetylation AlphaLISA, overnight, 0 = neutral, -100 = inhibitor control; series mostly up to 19.5 µM;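 note: cells made to overexpress flag tagged PGC1a plus GCN5 acetyltransferase by viral infection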

Structure (SMILES) | outcome
C[C@@H]1CN([C@@H](C)CO)C(=O)CCCn2cc(nn2)CO[C@H]1CN(C)S(=O)(=O)c1ccccc1 | inactive
CCCn1c(-c2ccccc2)cc(SC)c(C#N)c1=O | inactive
COc1c(O)cc(O)c2c(=O)cc(-c3ccccc3)oc12 | inactive
C=CCn1c(C)nnc1SCC(=O)NC1CC1 | inactive
CC(C)c1ccc(NC(=O)CCNS(=O)(=O)c2cccc3nonc23)cc1 | inactive
Cc1cc(C)nc(SCC(=O)OCN2C(=O)c3ccccc3C2=O)n1 | inactive
CCN(c1ccccc1)S(=O)(=O)c1ccc(OC)c(NC(=O)Cc2ccc(F)cc2)c1 | inactive
COc1ccccc1NS(=O)(=O)c1cccc(NC(=O)C2CC(=O)N(Cc3ccccc3)C2)c1 (configuration not stated) | inactive
CCc1ccc(Nc2nnc(SCC(=O)Nc3ccc(C(=O)O)cc3)s2)cc1 | inactive
CCOc1ccccc1C(=O)NCCCCCC(=O)O | inactive
COCCNC(=O)CN1CCC(NC(=O)C(C)(C)C)CC1 | inactive
O=C(c1cc2ccccc2o1)N1CC=C(c2ccccc2)CC1 | inactive
CC1=Nc2ccccc2N=C(NC(=O)CN2CCN(c3ccccc3)CC2)C1c1ccccc1 (configuration not stated) | inactive
COc1cc(C2C(C#N)=C(N)Oc3c2oc(CO)cc3=O)cc(OC)c1OC (configuration not stated) | inactive
CC(C)N1CCc2c(sc(NC(=O)C3CCCCC3)c2C(N)=O)C1 | inactive
COC(=O)[C@@]1(Cc2ccccc2CN=[N+]=[N-])N=C(c2ccc(OCCCO)cc2)O[C@H]1c1ccccc1 | inactive
Cc1ccccc1-n1nnnc1Sc1nnnn1-c1ccccc1 | inactive
Cc1ccccc1Cn1nc(C)c(NC(=O)c2cc(-c3cccs3)on2)c1C | inactive
NC(=O)COC(=O)/C=C/c1ccc2ccccc2n1 | inactive
CCOc1ccc(N2C(=O)Cc3ccccc3C2=O)cc1 | inactive
COc1ccc(S(=O)(=O)N2c3ccc(F)cc3CCC2C)cc1 (configuration not stated) | inactive
O=C(CCc1nc2ccccc2c(=O)[nH]1)OCC(=O)N1CCc2ccccc21 | inactive
CCc1ccc(N2CC(O)=C(c3nc4ccccc4c(=O)[nH]3)C2=N)cc1 | inactive
CO[C@H]1CN(C)C(=O)c2ccc(NC(=O)c3ccno3)cc2OC[C@H](C)NC[C@H]1C | inactive
Cc1cccc(C)c1NC(=O)CN(C)C(=O)c1cc(S(=O)(=O)N(C)C)ccc1N1CCCC1 | inactive

Structure (SMILES) | outcome
COc1ccccc1C(=O)Nc1ccc2c(c1)nc(CCNC(=O)c1ccco1)n2C | inactive
CN(Cc1ccccc1)S(=O)(=O)c1ccc(S(=O)(=O)N(Cc2ccc(F)cc2)C2CCCC2)cc1 | inactive
Cc1ccc2nsnc2c1S(=O)(=O)N(Cc1ccco1)Cc1cc2cccc(C)c2[nH]c1=O | inactive
COc1ccc(-c2csc(N(CCCN(C)C)C(=O)c3cccs3)n2)cc1 | inactive
COc1ccc(-c2csc(N(CCCN(C)C)C(=O)c3ccc(Br)cc3)n2)cc1 | inactive
CO[C@H]1CN(C)C(=O)c2cc(NC(C)=O)ccc2OC[C@@H](C)N(CC2CCCCC2)C[C@@H]1C | inactive
CC(c1n[nH]c(=S)n1Cc1ccccc1)N(C)C (configuration not stated) | inactive
O=S(=O)(c1ccc2[nH]ccc2c1)N1CCCCCC1 | inactive
CCCCSCCCNC(=O)c1cn(C)c2ccc(S(=O)(=O)N3CCCC3)cc2c1=O | inactive
CCNc1nc(Oc2ccc(C#N)cc2)cc(C(F)(F)F)n1 | inactive
COc1ccccc1C(=O)Oc1cc(N)n(S(=O)(=O)c2ccc(C)cc2)n1 | inactive
CCOC(=O)C1=C(C)N=C2SC(C(=O)OC)=CC(=O)N2C1c1cccc(OC)c1 (configuration not stated) | inactive
Cn1c(Cl)cnc1C1CC(=O)c2cc(Cl)ccc2O1 (configuration not stated) | inactive
Cc1noc(C)c1NC(=O)N(C)C[C@@H]1Oc2c(NS(=O)(=O)c3cn(C)cn3)cccc2C(=O)N([C@@H](C)CO)C[C@@H]1C | inactive
CO[C@@H]1CN(C)C(=O)c2cc(NS(=O)(=O)c3ccc(Cl)cc3)ccc2OC[C@H](C)N(C)C[C@H]1C | inactive
CC(C)C#Cc1ccc2c(c1)O[C@@H](CN(C)C(=O)C1CC1)[C@@H](C)CN([C@@H](C)CO)S2(=O)=O | inactive
Cc1cccc(C)c1NC(=O)C(NC(=O)c1ccccn1)c1ccc([N+](=O)[O-])cc1 (configuration not stated) | inactive
CCCCCC(=O)N1C[C@H](n2cc(-c3ccc(F)cc3)nn2)[C@@H](O)C[C@@H]1c1ccc(C)cc1 | inactive
CCOC(=O)CC1C(=O)NCCN1S(=O)(=O)c1ccc(C)cc1 (configuration not stated) | inactive
CCOC(=O)C1=C(CS(=O)(=O)c2ccccc2)NC(=O)NC1c1ccc(O)c(OC)c1 (configuration not stated) | inactive
OC[C@@H]1[C@H](c2ccc(C#CC3CCCC3)cc2)[C@H]2CN(CCC(F)(F)F)CCCCN12 | inactive
CO[C@H]1CN(C)C(=O)c2cc(NC(=O)NC(C)C)ccc2OC[C@H](C)N(Cc2ccc(-c3ccccn3)cc2)C[C@@H]1C | inactive
CCCS(=O)(=O)N1CCCC(C(=O)NCCCOC(C)C)C1 (configuration not stated) | inactive
Cc1nnc(NC(=O)CSc2ncc(-c3ccccc3)[nH]2)s1 | inactive
Cc1ccc(-c2nc(NC(=O)c3nn(C)cc3[N+](=O)[O-])sc2C)cc1 | inactive

Structure (SMILES) | outcome
CO[C@H]1CN(C)C(=O)c2ccc(NS(=O)(=O)c3ccccc3)cc2OC[C@@H](C)N(C(=O)NC(C)C)C[C@@H]1C | inactive
O=C(c1cc(Cl)ccc1Cl)N1CCc2ccccc21 | inactive
O=C(c1ccccc1Cl)N1CCNCC1 | inactive
O=C(O)c1ccccc1C(=O)N1CCN(C(=O)c2ccccc2Cl)CC1 | inactive
C[C@H](CO)N1C[C@H](C)[C@@H](CN(C)Cc2cncnc2)Oc2cc(C#CC3CC3)ccc2S1(=O)=O | inactive
O=C(COn1nnc2ccc(Cl)cc21)NC12CC3CC(CC(C3)C1)C2 | inactive
CC(C)(C)OC(=O)NCCc1nnc(SCc2ccc(Cl)cc2)o1 | inactive
OC(CN1c2ccccc2Sc2ccccc21)Cn1nnc2ccccc21 (configuration not stated) | inactive
CCOc1ccccc1OCCn1nnc2ccccc21 | inactive
CN1C[C@H](C(=O)N[C@]2(C)O[C@@]3(O)[C@@H]4CCCN4C(=O)[C@H](Cc4ccccc4)N3C2=O)CC2c3cccc4[nH]cc(c34)C[C@H]21 (some centres not stated) | inactive
O=C(Nc1cccc(F)c1)N1C[C@@H]2N[C@H](C1)C2c1ccc(-c2ccc(F)cc2)cc1 (some centres not stated) | inactive
C[C@H](CO)N1C[C@H](C)[C@H](CN(C)S(C)(=O)=O)Oc2ncc(-c3cc4ccccc4o3)cc2C1=O | inactive
CC(C)[C@H](NC(=O)NCc1cccs1)C(=O)O | inactive
O=C(Nc1nc2ccccc2[nH]1)c1ccc(Cl)c(S(=O)(=O)N2CCCC2)c1 | inactive
CCOc1ccnc(OCC)c1Br | inactive
C[C@@H]1CN([C@H](C)CO)C(=O)c2cc(NS(C)(=O)=O)ccc2O[C@@H]1CN(C)S(=O)(=O)c1ccc(Cl)cc1 | inactive
CCN1CCN(Cc2ccc(NC(=O)c3ccc(C)c(NC(=O)c4c[nH]c5cc(C(F)(F)F)ccc5c4=O)c3)cc2C(F)(F)F)CC1 | inactive
Cc1ccccc1S(=O)(=O)NCC[C@@H]1CC[C@@H](NC(=O)C2CCOCC2)[C@H](CO)O1 | inactive
COCCSc1ccccc1C(=O)Nc1cc(C)on1 | inactive
Cn1nnnc1SC1CC(=O)N(c2ccccc2)C1=O (configuration not stated) | inactive
CN(C)C(=O)c1ccc(-c2ccc([C@@H]3[C@H]4CN(C(=O)CC5CC5)CC(=O)N4[C@H]3CO)cc2)cc1 | inactive
OC(c1ccc(Cl)cc1Cl)C(Cc1cccnc1)n1cncn1 (configuration not stated) | inactive
OC(c1cc(-c2ccc(Cl)cc2)nc2ccccc12)C1CCCCN1 (configuration not stated) | inactive
COc1ccc2c(c1)sc1nc(-c3ccccc3)cn12 | inactive
COc1ccc2c3c(n(C)c2c1)[C@H](CO)NCC31CCN(Cc2cc(F)ccc2F)CC1 | inactive

Structure (SMILES) | outcome
Cc1ccc(C(=O)NNC(=O)c2cccc(Br)c2)cc1 | inactive
Cc1ccccc1NC(=O)CC1c2ccccc2CC(C)(C)N1C (configuration not stated) | inactive
O=C(COc1ccccc1)N1CCN=C1SCc1ccccc1 | inactive
Cn1nc(-c2ccccc2F)c2cc(C(=O)N3CCN(C(=O)c4ccco4)CC3)sc21 | inactive
CN1CCN(C(=O)c2sc(=S)n(-c3ccccc3)c2N)CC1 | inactive
Cc1cc(C)c2nc(N3CCCC(C(=O)N4CCC(C(N)=O)CC4)C3)sc2c1 (configuration not stated) | inactive
O=C1c2ccccc2-c2c1cccc2C(=O)N1CCN(C(=O)c2ccco2)CC1 | inactive
CCN1CCN(c2nnc(-c3ccccc3)c3ccccc23)CC1 | inactive
Cc1ccc(S(=O)(=O)N2CCN(C(=O)CSc3nc4ccccc4c(=O)[nH]3)CC2)c(C)c1 | inactive
Cc1cc(C)cc(C(=O)Nc2ccc3[nH]c(=O)[nH]c3c2)c1 | inactive
COc1cccc(N2CCN(c3ncnc4c3[nH]c3ccc(F)cc34)CC2C)c1 (configuration not stated) | inactive
C=CCOc1ccccc1CNc1ccc2[nH]c(=O)[nH]c2c1 | inactive
O=C(C[C@H]1C=C[C@H](NC(=O)Nc2ccc(C(F)(F)F)cc2)[C@@H](CO)O1)NCc1ccccn1 | inactive
COc1ccc(S(=O)(=O)N2CCN(C(=O)c3cccs3)CC2)cc1OC | inactive
O=C(Cc1ccccc1)N1N=C(c2ccncc2)CC1(O)C(F)(F)F (configuration not stated) | inactive
CC(=O)c1cccc(-n2nnnc2SCC(=O)NNC(=O)C(C)C)c1 | inactive
C[C@H](CO)N1C[C@H](C)[C@H](CN(C)S(=O)(=O)c2ccc(F)cc2)Oc2ncc(-c3cccc(C(=O)N(C)C)c3)cc2C1=O | inactive
Cc1nonc1NC(=O)CSc1nc(C2CCCCC2)nc2ccccc12 | inactive
CC(C)(CO)CNc1ccn2nccc2n1 | inactive
Cc1cccc(C)c1NC(=O)CS(=O)CC(=O)Nc1ccc(F)cc1F (configuration not stated) | inactive
O=C(CSC1=NS(=O)(=O)c2ccccc2N1)Nc1ccc(F)cc1 | inactive
O=C1C=CCCN1C(=O)/C=C/c1cccc(Br)c1 | inactive
